Screening results as filed in PubChem.
HCV inhibitor = inhibitors of hepatitis C virus infection; AID 651820; actives 3.4% (n = 340,000); Huh7.5.1 HCVcc-Cre infection, luciferase reporter, 44 h; Potency, µM (titrated, usually from 41.8 µM), for inactives: at the top dose activity change, negative = inhibition, actives largely listed as inhibitors; note: potency is the fitted concentration of half-maximal effect; % is set by controls: 0 for no effect and ±100 for the full control effect
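Luciferase read-out (15 sec integration) after a 15 min room-temperature substrate step quantifies HCVcc-Cre infection. Cells, 1,000 per well, had compound added 4 h post-plating, then virus at ~0.5 moi, and were cultured 44 h.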
Pf growth 48h = inhibits P. falciparum growth in the first generation, 48 h. actives 5.9% (n = 310,000). Potency, µM (doses to about 28.7 µM), without a hit: at the top dose activity change, negative = inhibition, usual class: inhibitors. P. falciparum luciferase growth in erythrocytes, 48 h; note: potency is the fitted concentration of half-maximal effect; % is set by controls: 0 for no effect and ±100 for the full control effect
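First compound was added to culture medium, then infected red cells at 0.1% parasitemia and 2% hematocrit (final). After incubation at 37 C under 5% CO2, luciferase detection reagent was dispensed and light output recorded.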
HCMV inh = blocks human cytomegalovirus replication; AID 1259415; actives 4.5% (n = 410,000); HFF cells, HCMV-luciferase reporter, 72 h; stronger effect = lower value; activity change, negative = inhibition, % at 57.5 µM; in the data active = activity change below about -60%; inconclusive = no clear call, values can overlap the other calls; inactive = above about -39%; note: % is set by controls: 0 for no effect and ±100 for the full control effect
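HFF cells seeded 16 h at 37C, treated with compounds, infected with luciferase-reporter HCMV at MOI 1 PFU/cell; luciferase read at 72 h post infection, normalized to buffer-only and Salinomycin controls.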
CHX counter = counter-screen for Shiga toxin inhibitors: cycloheximide protein synthesis inhibition. cell reporter, cycloheximide protein synthesis inhibition counterscreen. max response, %. actives 12% (n = 300,000); in the data active = max response mostly above about 13%, no sharp cut-off; inactive = mostly below about 14%; note: read at 38.3 µM for the half of the compounds with a filed dose; 0% is about no effect
Pf growth 96h = P. falciparum growth inhibition at 96 hour, primary screen for plastid delayed-death inhibitors; actives 6.9% (n = 320,000); P. falciparum luciferase reporter growth, 96 h; Potency, µM (doses to about 28.7 µM), for the others: at the top dose activity change, negative = inhibition, most hits filed as inhibitors; note: potency is the fitted concentration of half-maximal effect; % is set by controls: 0 for no effect and ±100 for the full control effect
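Two-generation exposure (96 h) targets delayed-death phenotype. Reporter parasites carrying integrated firefly luciferase, in red cells at 2% hematocrit and 0.05% parasitemia final, kept at 37 C, 5% CO2; luminescence loss indicates inhibition.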
Shiga toxin inh = blocks Shiga toxin action in Vero cells. Vero cells, Shiga toxin protein synthesis inhibition reporter. actives 9.2% (n = 290,000). inhibition, % at 38.7 µM; in the data active = inhibition mostly above about 28%, no sharp cut-off; inactive = mostly below about 43%; note: 0% is about no effect
An asterisk follows results filed as active; i = inactive; ? = inconclusive; · = no result shown. An excerpt weighted towards active compounds, which were near 21% of everything screened. Unless noted, calls come from the whole dose curve; as a rule, active = well fitted inhibition curve with a large enough effect; inconclusive = small, poorly fitted or top-dose-only effect, or another doubt; inactive = no such curve, though single readings can be large or run the other way.

SMILES	HCV inhibitor	Pf growth 48h	HCMV inh	CHX counter	Pf growth 96h	Shiga toxin inh
O=C(NN=C1CCCCCCCCCCC1)c1ccncc1	8%	13%	-27	9	42%	5
CC(=O)c1cccc(NC(=O)c2c(-c3c(F)cccc3Cl)noc2C)c1	-5%	17%	-20	·	32%	·
O=C1CN(C(=O)CSc2nc3cc(Cl)ccc3c(=O)n2Cc2ccccc2)c2ccccc2N1	11µM*	3.3µM*	?	-3	?	-18
O=C1c2ccccc2-c2ccc(C(=O)N3CCOCC3)cc21	11%	21%	46	22*	·	13
CC(=O)c1ccc(NC(=O)c2ccc(N3CCCC3=O)cc2)cc1	?	-3%	-24	·	2%	·
Cc1ccc(NC(=O)CN(C)S(=O)(=O)c2cccc3cccnc23)cc1F	8%	?	?	5	?	-5
CNC(=S)N/N=C/c1c(C)nn(-c2ccccc2)c1Cl	-24%	4%	185	35*	·	61*
Cc1ccc(C(=O)COC(=O)c2cn3ccccc3n2)cc1	8%	75%	13	42*	48%	i
Cc1nn(CC2CC2)c(=O)n1-c1ccccc1	23%	61%	29	1	94%	3
Nc1c2c(nc3ccc(Br)cc13)N(C1CCCCC1)CC2	·	?	·	6	10µM*	-4
Fc1ccc(-c2nc3c(Cl)cc(C(F)(F)F)cn3c2Cc2ccccc2)cc1	·	·	-7	·	·	·
CCCCn1cc(S(=O)(=O)c2ccc(OC)cc2)c(=O)c2cc(F)c(N3CCOCC3)cc21	·	·	-6	·	·	·
CCc1ccc(NC(=O)CN(c2ccc(OC)cc2)S(=O)(=O)c2c(C)nn(C)c2C)cc1	-4%	?	27	-10	4%	7
CCOC(=O)c1c(NC(=O)CC2SC(N)=NC2=O)sc2c1CCC(C)C2 (stereo not drawn)	?	?	6	-2	44%	7
COc1ccc(OC)c(S(=O)(=O)N(C)CC(=O)Nc2cc(Cl)ccc2OC)c1	11µM*	9.3µM*	5	-2	7.4µM*	-6
Cc1c(C(=O)NCc2ccc3c(c2)OCO3)oc2ccc(S(=O)(=O)N3CCC(C)CC3)cc12	?	9.3µM*	·	-3	58%	4
Cc1c(CC(=O)NCCCO)c(=O)oc2cc3c(cc12)CCC(C)(C)O3	4%	16%	30	16	-2%	21
Cc1nn(-c2ccccc2)c2c1C(c1ccco1)C(C#N)=C(N)O2 (stereo not drawn)	13%	?	-22	40*	5%	55*
Cc1cc(C)c(S(=O)(=O)Nc2cccc(-c3cn4ccccc4n3)c2)c(C)c1	·	·	-87*	·	·	·
COc1cc2ccc(=O)oc2c(O)c1OCC=C(C)C	-22%	13%	-1	11	13%	85*
CCOC(=O)c1ccccc1NC(=O)CSc1nc2ccccc2o1	19%	37%	3	8	-8%	23
Cc1ccc(NC(=O)C2CCN(c3nc4ccccc4[nH]3)CC2)c(C)c1	·	·	0	·	·	·
O=C1c2ccc(-c3ccc(F)cc3OCc3ccccc3)cc2S(=O)(=O)c2cccc(C(=O)N3CCCC3)c21	?	4.7µM*	·	·	?	·
Cc1ccc(-c2csc(Cc3nc(-c4ccc5c(c4)CCC(=O)N5)cs3)n2)cc1	?	1%	?	-1	-4%	-12
CC(=O)Nc1ccc(C)cc1	-14%	17%	-17	·	?	·
SMILES	HCV inhibitor	Pf growth 48h	HCMV inh	CHX counter	Pf growth 96h	Shiga toxin inh
COc1ccc(C(=O)/C=C/c2ccc(OC)c(O)c2)c(F)c1	14µM*	?	?	68*	?	61*
CCCn1c(=N)n(CCOc2ccc(OC)cc2)c2ccccc21	?	15µM*	-39	-5	·	-6
CCCC(=O)NC(=S)Nc1sc2c(c1C(N)=O)CCC2	-24%	44%	9	17	50%	65
Cc1cc(O)cc2c1O[C@](C)(CCC[C@H](C)CCC[C@H](C)CCCC(C)C)CC2	·	-16%	·	-1	-19%	5
COc1ccccc1CNC(=O)COC(=O)c1nc(Cl)ccc1Cl	13%	12%	-7	·	59%	·
O=C(C1CCC1)N1CCc2cc(S(=O)(=O)N3CCN(c4ccccn4)CC3)ccc21	?	10µM*	·	-5	-2%	-1
CC(C)(C)c1ccc(-n2ncc3c2CCCC3NC(=O)c2cnccn2)cc1 (stereo not drawn)	4.5µM*	?	-63*	30*	?	73*
CCOc1nc(SCCOc2ccc(C)cc2)nc(N(C)C)n1	-6%	9.3µM*	-10	-2	?	14
CNC(=O)CSc1nnc(-c2ccc(S(=O)(=O)N3CCCC3)cc2)n1-c1cccc(C)c1C	6%	?	5	-2	-10%	-3
COc1ccc(N2CCN(C(c3ccccc3F)c3sc4nc(-c5ccco5)nn4c3O)CC2)cc1 (stereo not drawn)	·	·	-2	·	·	·
CC(C)C(NC(=O)CCNC(=O)c1ccc(C(C)(C)C)cc1)c1nc2ccccc2[nH]1 (stereo not drawn)	6%	8.3µM*	1	·	?	·
COc1ccc2cc3c(N)nn(C(=O)c4ccccc4[N+](=O)[O-])c3nc2c1	?	?	-70*	-1	28%	-17
Cc1ccc(Cc2c(-c3cccc(Br)c3)nc3cc(C)c(Br)c(C)n23)cc1	·	·	49	·	·	·
COc1ccc(CC(NC(C)=O)C(=O)NC2CCN(c3nnnn3-c3ccccc3)CC2)cc1 (stereo not drawn)	5%	-13%	-15	-4	9%	-21
NC(=S)NN=C1C2CC3CC(C2)CC1C3	-6%	?	?	11	?	1
COc1cccc(NC(=O)C2CCCN(c3nnc(-n4c(C)ccc4C)s3)C2)c1 (stereo not drawn)	·	·	8	·	·	·
N#Cc1cccc(N=Cc2c(O)ccc3ccccc23)c1	-25%	159%	-61*	-1	0%	-4
Cc1ccccc1NC(=O)CC(=O)c1ccccc1	-5%	32%	16	18*	-22%	22
Cc1cc(N2CCN(C)CC2)nc2ccc(NC(=S)NCCN3CCc4ccccc4C3)cc12	11µM*	9.3µM*	?	-3	?	-3
Cc1ccc(Nc2nc(-c3ccncc3)cs2)cc1	?	403%	111	47*	2%	119*
CCSc1nnc(NC(=O)c2csc(C)c2)s1	-9%	85%	2	17*	·	49*
CCc1ccccc1NC(=O)C1CCN(C2=NS(=O)(=O)C(c3ccc(C)c(C)c3)=C2C)CC1	·	·	-24	·	·	·
